# Screening data deposited in PubChem BioAssay by National Center for Advancing Translational Sciences (NCATS).
# This excerpt belongs to a sample that is enriched for hits.
# VDR inhibitor: blocks the human vitamin D receptor; P11473; VDR-SRC2-3 peptide fluorescence polarization, 2 h; Potency, µM, for inactives: max response, negative = inhibition, actives largely listed as inhibitors; 400,000 compounds, 0.93% hits; AID 504847; further: on the % scale 0 is the no-effect control and ±100 the full control effect
# Target sequence (P11473 whole entry, looked up): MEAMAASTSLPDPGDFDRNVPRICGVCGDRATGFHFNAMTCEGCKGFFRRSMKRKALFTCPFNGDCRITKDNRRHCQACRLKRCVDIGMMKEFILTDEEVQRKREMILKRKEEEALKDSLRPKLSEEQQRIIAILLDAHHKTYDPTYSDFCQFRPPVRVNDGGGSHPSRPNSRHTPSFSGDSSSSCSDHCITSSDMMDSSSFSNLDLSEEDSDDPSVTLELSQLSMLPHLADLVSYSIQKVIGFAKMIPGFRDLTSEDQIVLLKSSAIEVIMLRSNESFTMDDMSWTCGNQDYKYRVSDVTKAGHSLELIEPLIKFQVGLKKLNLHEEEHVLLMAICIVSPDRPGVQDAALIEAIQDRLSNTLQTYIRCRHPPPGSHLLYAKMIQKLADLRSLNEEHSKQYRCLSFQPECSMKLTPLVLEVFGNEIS
#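 Signal is fluorescence polarization, reporting how far test compounds block the interaction of VDR with the SRC2-3 coregulator peptide after a 2 h room-temperature incubation.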
# G9a block: G9a (human) methyltransferase inhibition; Q96KQ7; G9a H3K9 monomethylation, AlphaScreen, 2 h; Potency, µM (doses to about 102 µM), inactives show top-dose activity, negative = inhibition, usual class: inhibitors; 350,000 compounds, 8.8% hits; further: on the % scale 0 is the no-effect control and ±100 the full control effect; nearly all actives have a fitted effect of over 75% in size
# Target sequence (Q96KQ7 913-1193 limits assumed): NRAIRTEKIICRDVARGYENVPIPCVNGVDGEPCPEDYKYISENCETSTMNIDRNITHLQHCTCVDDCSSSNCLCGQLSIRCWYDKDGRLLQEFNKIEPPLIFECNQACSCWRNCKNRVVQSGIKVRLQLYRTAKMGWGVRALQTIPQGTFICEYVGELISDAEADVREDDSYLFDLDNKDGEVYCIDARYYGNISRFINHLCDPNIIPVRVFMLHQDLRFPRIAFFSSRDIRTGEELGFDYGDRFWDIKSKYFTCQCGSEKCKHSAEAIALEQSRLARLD
#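 Using a bead-based AlphaScreen, monomethylated H3K9 product from 2 h room-temperature reactions (G9a 20 nM, peptide 500 nM, SAM 20 uM) was detected with 0.5 ug/mL rabbit anti-H3K9me1 antibody.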
# GRP78 ERSR act: induces the endoplasmic reticulum stress response in human glioma cells; Potency, µM, for inactives: top-dose activation, usual class: activators; AID 602332; 420,000 compounds, 0.02% hits; U87-MG GRP78 promoter luciferase reporter, 16 h; further: series mostly up to about 76 µM; % of control where 0% means no effect; nearly all actives have a fitted effect of over 35% in size
#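 ERSR induction read as luciferase luminescence (Bright-Glo, 10 min at room temperature) in stably transfected human U87-MG glioma cells exposed to compounds for 16 h, using GRP78 as sensor.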
# Sfp inh: blocks B. subtilis Sfp PPTase activity | Biochemical Sfp PPTase activity, qHTS | Q9F4F7 | Potency, µM, for inactives: largest response in the series, negative = inhibition, hits mostly inhibitors | AID 1490 | 310,000 compounds, 3.5% hits;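 further: the enzyme is Sfp with the accession as filed and its product quenches rhodamine fluorescence; 0% = enzyme reaction without inhibitor and -100% = no enzyme wells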
#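 Compounds were incubated with enzyme (final 15 nM) for 15 min at room temperature before substrate addition started the reaction. Fluorescence at 525 nm excitation, 598 nm emission was recorded immediately and after 30 minutes.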
# 12-LOX inh: ALOX12 (human) lipoxygenase inhibition; AID 1671190; purified 12hLO, xylenol orange hydroperoxide absorbance; 580,000 compounds, 1.1% hits; Potency, µM (top dose mostly 108 µM), for inactives: at the top dose activity change, negative = inhibition, most hits filed as inhibitors; P18054; further: on the % scale 0 is the no-effect control and ±100 the full control effect
#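 Purified human 12hLO (150 nM final) in 25 mM Hepes, 0.01% Triton X-100, pH 7.0 was preincubated 15 min at room temperature with compound. Then 40 uM arachidonic acid was added, 30 min. Hydroperoxide was read by Fe-XO absorbance ratio 573/405 nm.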
# * marks the source's active call; other numbers are inactive results; ? = inconclusive; nt = not tested or not shown; ! = not confirmed by another sample; [ ] = another dose, or the depositor's remark. The call rests on the fitted dose curve; in most records, active means well fitted curve in the direction sought with a large enough effect; inconclusive means small, poorly fitted or top-dose-only effect, or another doubt; inactive means no such curve, though single readings can be large; an effect the other way counts as inactive or inconclusive. Potency means the concentration at half of the fitted maximal effect.
SMILES,VDR inhibitor,G9a block,GRP78 ERSR act,Sfp inh,12-LOX inh
O=C1NCc2ccccc2CC12CCCN(Cc1cccnc1)C2 (stereo not drawn),nt,nt,nt,nt,7.6%[6.33 µM]
C/C=C/C1(NCCc2ccccc2)CCCCC1,nt,nt,nt,nt,52.8%
O=C(N1[C@H]2CC[C@@H]1c1cnc(-c3ccc(F)cc3)nc1C2)C1(c2ccccc2)CC1,nt,nt,nt,nt,34.0%
O=S(=O)(NC[C@H]1C[C@@H]2CCN1C[C@@H]2CN1CCOCC1)c1ccccc1,nt,nt,nt,nt,8.5%[176 µM]
CC(C)N1CCC2(CC1)CNCc1ccccc1O2,nt,nt,nt,nt,38.4%
O=[N+]([O-])/C=C/c1c(Cl)cccc1Cl,20µM*,nt,-14.0%,nt,1.8%
C=CCN1C[C@@H]2CN(S(=O)(=O)c3cccnc3)C[C@]2(C(=O)O)C1,nt,nt,nt,nt,54.2%
CCOC(=O)c1c(NC(=O)c2c(N)n(CCCOC)c3nc4ccccc4nc23)sc2c1CCCC2,-0.7%,3.8%,-3.6%,56.2µM*,8.3%
Cc1cc(CN2CCC3CC(=O)NCCC3C2)no1 (stereo not drawn),nt,nt,nt,nt,4.1%[12.5 µM]
O=C(O)CNC(=O)c1c(O)c2ccccc2n(Cc2ccccc2)c1=O,nt,nt,nt,nt,-10.6%[57.4 µM]
CCCCCCCSc1cc(OC)c(CCNC)cc1OC,17.7%,22.4µM*,-15.3%,?,?
Cc1c(N=Cc2c(O)n(C3CCCCC3)c(=O)[nH]c2=O)c(=O)n(-c2ccccc2)n1C,-5.4%,?,-3.6%,-10.2%,-2.3%
CCOc1ccc(CN(CCc2ccc3c(c2)OCO3)Cc2cc(OC)ccc2O)cc1,3.7%,3.16µM*,-2.7%,nt,?
COC(=O)C1=Nc2ccccc2/C1=C\c1c(O)n(C)c(=O)n(C)c1=O,?,?,-6.1%,?,1.3%
CC(C)CN1CCNc2cc(-c3ccccc3)ncc2C1,nt,nt,nt,nt,-5.2%[176 µM]
c1ccc2c[n+](CCCCCCCCCC[n+]3ccc4ccccc4c3)ccc2c1,nt,nt,nt,nt,9.0%
C[Se]C[C@@H](N)C(=O)O,-2.6%,3.98µM*,-2.4%,nt,?
CCN(C)C(C)Cc1cccc(C(F)(F)F)c1 (stereo not drawn),nt,nt,nt,nt,-15.5%
C=CCSc1nc2c(c(-c3ccsc3)c1C#N)CN(C)CC2,-17.0%,15.8µM*,-3.1%,-14.5%,51.1%
CCCCCCC[n+]1ccc(-c2cc[n+](CCCCCCC)cc2)cc1,-14.2%,4.47µM*,-4.1%,-16.8%,?
CC(C)(O)c1cn(C[C@H]2C[C@@H]3CCN2C[C@@H]3C(=O)Nc2ccccc2)nn1,nt,nt,nt,nt,5.7%[176 µM]
O=C1NC(=O)C(=Cc2ccc(Oc3ccc([N+](=O)[O-])cc3)cc2)C(=O)N1,31.6µM*,35.5µM*,-0.9%,20µM*,nt
CC1CC(OP(O)(=S)c2ccc(N(C)C)cc2NC(=O)c2cccs2)CC(C)(C)C1 (stereo not drawn),44.7µM*,3.98µM*,6.9%,10µM*,0.5%
Fc1ccccc1CN1CCN(c2ccc(Cl)cc2)CC1,13.2%,18.9%[2.33 µM],0.1%,9.9%,2.9%
COP(=S)(OC)Oc1ccc(S(=O)(=O)N(C)C)cc1,?,10µM*,-3.6%,35.5µM*,11.2µM*!
SMILES,VDR inhibitor,G9a block,GRP78 ERSR act,Sfp inh,12-LOX inh
COc1ccc(N2C(=O)NC(=O)/C(=C/c3ccc(N4CCOCC4)cc3)C2=O)cc1,nt,50.1µM*,nt,50.1µM*,-21.0%
CN1c2ncccc2CN(Cc2ccccn2)CC[C@H]1CO,nt,nt,nt,nt,228.1%[176 µM]
Cc1ccc(NC(=O)COC(=O)CCc2c[nH]c3ccccc23)cc1[N+](=O)[O-],9.4%,39.8µM*,-5.5%,?,-0.7%
CCC(CC)c1cc([C@H]2CN3CC[C@H]2C[C@@H]3CNS(=O)(=O)c2cccs2)nc(-c2ccncc2)n1,nt,nt,nt,nt,22.4%
O=P1(N(CCCl)CCCl)NCCCO1 (stereo not drawn),7.4%,17.8µM*!,-3.1%,-8.7%,26.2%
O=C1NC(=O)N(c2ccc3c(c2)OCO3)C(=O)/C1=C/c1ccc(N2CCCCC2)o1,-7.5%,50.1µM*,-1.0%,-9.2%,0.0%
N[C@H](CP(=O)(O)O)C(=O)O,nt,nt,-4.7%,-8.0%,?
N[C@@H](CCl)C(=O)O,13.1%,21.2µM*,-6.5%,nt,-5.6%
O=c1[nH]c(=S)n(-c2ccccc2)c(O)c1/C=N/N1CCCCC1c1cccnc1 (stereo not drawn),28.7%,8.91µM*,-0.6%,50.1µM*,-12.2%
CCOc1ccc(S(=O)(=O)O)c2cccnc12,1.5%,6.1%[12.7 µM],-4.5%,70.8µM*,-25.5%
CCOc1ccccc1N1C(=O)CC(=O)NC1=O,?,79.4µM*,-4.7%,-14.8%,5.8%
COCCn1c(C)cc(C(=O)N2[C@H]3CC[C@@H]2c2cnc(-c4ccc(F)cc4)nc2C3)c1C,nt,nt,nt,nt,14.0%
Cc1ncc2c(n1)C[C@@H]1CC[C@H]2N1C(=O)NC(C)(C)C,nt,nt,nt,nt,26.9%
COCc1cn(C[C@H]2C[C@@H]3CCN2C[C@@H]3C(=O)NCc2ccccc2OC)nn1,nt,nt,nt,nt,9.6%[176 µM]
O=C(Cc1cccc(F)c1)N1[C@H]2CC[C@@H]1c1cnc(-c3ccc(F)cc3)nc1C2,nt,nt,nt,nt,17.0%
O=P(/C(=N/O)N1CCOCC1)(N1CCOCC1)N1CCOCC1,24.9%,14.1µM*,-0.6%,-4.2%,?
C[C@]12CC[C@@H]3c4ccc(O[C@@H]5O[C@H](C(=O)O)[C@@H](O)[C@H](O)[C@H]5O)cc4CC[C@H]3[C@@H]1C[C@@H](O)[C@@H]2O,-13.8%,?,-3.1%,79.4µM*,?
C[N+]1(CC(COCc2ccccc2)OC(=O)Cc2ccccc2)CCOCC1 (stereo not drawn),-0.8%,8.91µM*,-3.1%,14.9%,39.8µM*
CCn1cc(C=C2C(=O)NC(=O)NC2=O)c2ccccc21,5.3%,-7.5%,-8.0%,-9.3%,-2.3%
CCCC1(CCC)C(=O)NC(=NCc2ccccc2)NC1=O,4.4%,44.7µM*,-7.8%,-6.7%,?
O=C(CCc1ccccc1)N1[C@H]2CC[C@@H]1c1cnc(-c3ccc(F)cc3)nc1C2,nt,nt,nt,nt,-5.2%
CN1CCN(c2ccc([N+](=O)[O-])cc2Cl)CC1,-27.6%,nt,2.2%,11.2%,0.0%
NCCc1cccc(N)n1,nt,nt,nt,nt,-41.0%
CC1CN(c2ccc([N+](=O)[O-])cc2Cl)CCN1 (stereo not drawn),-16.1%,39.8µM*,-4.5%,-22.6%,-21.2%
COc1cc(CNCCc2ccc3c(c2)OCO3)cc(OC)c1OC,-25.1%,5.01µM*,-2.9%,-19.1%,?
O=C(Nc1ccc2n(c1=O)C[C@H]1C[C@@H]2CN(C(=O)COc2ccccc2)C1)c1cccs1,nt,nt,nt,nt,25.1%
